# Measured values published in PubChem BioAssay (NCATS).
# Values joined by “and” are separate entries in the source; they are usually repeats but may differ in a detail not shown here. Equal values may be shown once. Unmarked numbers belong to inactive results. Results filed as inconclusive are left out. Entries that show only a call come without a potency. Active and inactive are the calls of the source. Unless noted, the call rests on the fitted dose curve; in most records, active means well fitted curve in the direction sought with a large enough effect; inconclusive means small, poorly fitted or top-dose-only effect, or another doubt; inactive means no such curve, though single readings can be large; an effect the other way counts as inactive or inconclusive.
# Assays:
# OV90 = experiment: Primary qHTS to identify gynecologic anti-cancer compounds using libraries of approved drugs and bioactive compounds (AID 1345084); conditions: Gynecologic cancer cell panel viability, ATPlite luminescence, 48 h; series mostly up to 57.5 µM; further: nearly all actives have a fitted effect of over 55% in size; further: potency means the concentration at half of the fitted maximal effect
# In short: (§1)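 Cell viability after 48 h drug treatment, ATPlite luminescence readout; five doses.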
# Tov-21-G = experiment: as above; conditions: Gynecologic cancer cell panel viability, ATPlite luminescence, 48 h; series mostly up to 57.5 µM
# In short: as §1
# SKOV3 = experiment: as above; conditions: Gynecologic cancer cell panel viability, ATPlite luminescence, 48 h; series mostly up to 57.5 µM
# In short: as §1
# Tov112D = experiment: as above; conditions: Gynecologic cancer cell panel viability, ATPlite luminescence, 48 h; series mostly up to 57.5 µM
# In short: as §1
# astro = experiment: Drug repurposing screens with cells derived from glioblastoma tumor samples (AID 1345199); conditions: viability, ATP luminescence, 48 h; series mostly up to 45.9 µM; further: nearly all actives have a fitted effect of over 40% in size; further: potency means the concentration at half of the fitted maximal effect
# In short: (§2)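 Primary testing used CD133+ neurospheres from four GBM patients, seven concentrations, 48 h exposure and ATP-based viability; confirmation added three slower-growing patient lines.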
# PA-1 = experiment: Primary qHTS to identify gynecologic anti-cancer compounds using libraries of approved drugs and bioactive compounds (AID 1345084); conditions: Gynecologic cancer cell panel viability, ATPlite luminescence, 48 h; series mostly up to 57.5 µM; further: nearly all actives have a fitted effect of over 55% in size; further: potency means the concentration at half of the fitted maximal effect
# In short: as §1
# [1] = Drug repurposing screens with cells derived from glioblastoma tumor samples (AID 1345199); conditions: GBM patient neurospheres viability, ATP luminescence, 48 h; further: nearly all actives have a fitted effect of over 40% in size; further: potency means the concentration at half of the fitted maximal effect
# In short: as §2
# [2] = target: Nuclear receptor subfamily 1 group I member 2 (Rattus norvegicus) (UniProt Q9R1A7); experiment: qHTS assay for small molecule activators of the rat pregnane X receptor (rPXR) signaling pathway (AID 651751; call rule not given here); conditions: rPXR reporter cells, luciferase (One-Glo), 24 h
# [3] = qHTS assay for small molecule activators of the human pregnane X receptor (PXR) signaling pathway (AID 720659; call rule not given here)
# [4] = qHTS assay to identify inhibitors of the type 1 interferon - major histocompatibility complex class I in skeletal muscle: Counter screen cell viability and HiBit confirmation (AID 1347412); conditions: iHSKM muscle cells + IFN-b, HiBiT or CellTiter-Glo, 24 h; Potency: HiBiT; Viability, at 45.9 µM (top of the series); further: nearly all actives have a fitted effect of over 60% in size
# In short: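 Duplicate plates, pinned identically: one read for HiBiT-tagged endogenous HLA-B luminescence, the other for ATP-content viability via CellTiter Glo. Cells were genome-engineered human myoblasts given 4 ng/ml IFN-b; compounds 12-pt, 1:3 from 46 uM final; 24 hr exposure.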
# [5] = at 45.9 µM (top of the series), tumour line B
# [6] = at 45.9 µM (top of the series), tumour line D
# [7] = at 46.1 µM (top of the series), tumour line C
# [8] = at 91.6 µM (top of the series), tumour line B
# [9] = at 91.6 µM (top of the series), tumour line D
# [10] = at 99.2 µM (top of the series), tumour line C
# [11] = at 91.6 µM (top of the series), tumour line A
# [12] = at 46 µM (top of the series), tumour line A
# Nuclear receptor subfamily 1 group I member 2 (Rattus norvegicus), sequence (Q9R1A7 whole entry, looked up): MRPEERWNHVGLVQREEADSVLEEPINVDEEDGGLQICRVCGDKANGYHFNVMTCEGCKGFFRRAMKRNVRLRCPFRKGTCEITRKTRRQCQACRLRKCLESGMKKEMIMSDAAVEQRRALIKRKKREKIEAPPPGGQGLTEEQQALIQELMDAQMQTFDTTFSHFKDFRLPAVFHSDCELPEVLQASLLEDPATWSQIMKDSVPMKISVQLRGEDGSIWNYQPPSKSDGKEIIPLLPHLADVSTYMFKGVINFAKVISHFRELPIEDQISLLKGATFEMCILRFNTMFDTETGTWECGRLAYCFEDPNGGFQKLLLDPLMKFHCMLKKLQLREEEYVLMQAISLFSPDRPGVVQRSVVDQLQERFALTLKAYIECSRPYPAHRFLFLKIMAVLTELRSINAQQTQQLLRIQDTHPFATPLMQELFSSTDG
smiles,measurement,setting,value
CC(C)=CCC/C(C)=C/CC/C(C)=C/C(=O)OCC(=O)[C@@]1(O)CC[C@H]2[C@@H]3CCC4=CC(=O)C=C[C@]4(C)[C@H]3[C@@H](O)C[C@@]21C,Potency,OV90,inactive
same,Potency,Tov-21-G,inactive
O=C(Nc1ccc(S(=O)(=O)N2CCOCC2)cc1)c1cc(Cl)ccc1NS(=O)(=O)c1ccc(Cl)s1,Potency,OV90,inactive
same,Potency,SKOV3,inactive
same,Potency,Tov-21-G,inactive
same,Potency,Tov112D,inactive
same,Potency,astro,31.6 µM (active)
Cc1ccccc1C(=O)N1CC/C(=N\OS(=O)(=O)O)c2ccc(Cl)cc21,Potency,OV90,inactive
same,Potency,PA-1,inactive
same,Potency,Tov-21-G,inactive
same,Potency,Tov112D,inactive
same,Potency,astro,inactive
Cc1ccc(Cl)c(OCC(O)CNC(C)(C)C)c1 (stereo not given),Potency,OV90,inactive
same,Potency,SKOV3,inactive
CCCCCCCCCCCCCCCC[N+](C)(C)Cc1ccccc1,Potency,OV90,25.1 µM (active)
same,Potency,PA-1,15.8 µM (active)
same,Potency,astro,12.6 µM (active)
CC(CCc1ccc2c(c1)OCO2)NN (stereo not given),Potency,OV90,inactive
same,Potency,PA-1,inactive
same,Potency,Tov-21-G,inactive
same,Potency,Tov112D,inactive
same,"activity, negative = cell killing",[1]; [5],-11.1%
same,"activity, negative = cell killing",[1]; [6],-1.96%
same,"activity, negative = cell killing",[1]; [7],-0.872%
same,Potency,astro,inactive
COC(=O)c1c(Cl)c(Cl)c(C(=O)OC)c(Cl)c1Cl,Potency,OV90,inactive
same,Potency,PA-1,inactive
same,Potency,Tov-21-G,inactive
same,Potency,Tov112D,inactive
same,"activity, negative = cell killing",[1]; [8],-13.9%
same,"activity, negative = cell killing",[1]; [9],-16.3%
same,"activity, negative = cell killing",[1]; [10],-5.72%
same,Potency,astro,inactive
same,max response,[2],2.2%
CC(=O)Nc1ccc(S(=O)(=O)Nc2cc(C)on2)cc1,Potency,OV90,inactive
same,Potency,PA-1,inactive
same,Potency,Tov-21-G,inactive
same,Potency,Tov112D,inactive
same,"activity, negative = cell killing",[1]; [5],4.82%
same,"activity, negative = cell killing",[1]; [6],-21%
same,"activity, negative = cell killing",[1]; [7],-0.236%
same,Potency,astro,inactive
CC[C@@H]([C@H](C)O)n1ncn(-c2ccc(N3CCN(c4ccc(OC[C@@H]5CO[C@@](Cn6cncn6)(c6ccc(F)cc6F)C5)cc4)CC3)cc2)c1=O,Potency,OV90,15.8 µM (active)
same,Potency,SKOV3,15.8 µM (active)
CN1C(=O)c2ccccc2C1=O,Potency,OV90,inactive
same,Potency,PA-1,inactive
same,Potency,Tov-21-G,inactive
same,Potency,Tov112D,inactive
same,"activity, negative = cell killing",[1]; [11],-18.9%
same,"activity, negative = cell killing",[1]; [8],-9.87%
same,"activity, negative = cell killing",[1]; [9],-20.8%
same,"activity, negative = cell killing",[1]; [10],6.36%
same,Potency,astro,inactive
same,max response,[2],0.847%
same,outcome,[3],inactive
COc1ccccc1OCC1CNC(=O)O1 (stereo not given),Potency,OV90,inactive
same,Potency,PA-1,inactive
same,Potency,Tov-21-G,inactive
same,Potency,Tov112D,inactive
same,"activity, negative = cell killing",[1]; [5],-0.636%
same,"activity, negative = cell killing",[1]; [6],-0.575%
same,"activity, negative = cell killing",[1]; [12],-28.8%
same,"activity, negative = cell killing",[1]; [7],4.79%
same,Potency,astro,inactive
CC(=O)/C=C/C=C1/C2CCC(C2)C1(C)C (stereo not given),Potency,OV90,inactive
same,Potency,SKOV3,inactive
same,Potency,Tov-21-G,inactive
same,Potency,Tov112D,inactive
CC(C)(C)c1ccc(O)c(O)c1,Potency,OV90,35.5 µM (active)
same,Potency,SKOV3,31.6 µM (active)
same,Potency,astro,inactive
same,max response,[2],-0.177% and 2.15%
C1=CC2C3C=CC(C3)C2C1 (stereo not given),Potency,OV90,inactive
same,Potency,PA-1,inactive
same,Potency,Tov-21-G,inactive
same,Potency,Tov112D,inactive
same,Potency,astro,inactive
same,max response,[2],2.57%
same,outcome,[3],inactive
NC(=O)NC1N=C([O][Al])NC1=O (stereo not given),Potency,OV90,inactive
same,Potency,SKOV3,inactive
same,Potency,Tov-21-G,inactive
same,Potency,Tov112D,inactive
O=C(O)[C@H](O)[C@@H](O)[C@H](O[C@@H]1O[C@H](CO)[C@H](O)[C@H](O)[C@H]1O)[C@H](O)CO,Potency,OV90,inactive
same,Potency,PA-1,inactive
same,Potency,Tov-21-G,inactive
same,Potency,Tov112D,inactive
same,"activity, negative = cell killing","[1]; at 20 µM (top of the series), tumour line C",-12.3%
same,"activity, negative = cell killing","[1]; at 21.2 µM (top of the series), tumour line B",-2.57%
same,"activity, negative = cell killing","[1]; at 21.2 µM (top of the series), tumour line D",-4.25%
same,"activity, negative = cell killing","[1]; at 21.3 µM (top of the series), tumour line A",-22.9%
same,Potency,astro,inactive
CCCCNc1ccc(C(=O)OCCN(CC)CC)cc1,Potency,OV90,inactive
same,Potency,PA-1,inactive
same,Potency,Tov-21-G,inactive
same,Potency,Tov112D,inactive
same,"activity, negative = cell killing",[1]; [7],-27.5%
same,Potency,[1]; tumour line A,14.1 µM (active)
same,Potency,[1]; tumour line D,14.1 µM (active)
same,Potency,astro,inactive
C[C@H](N)C(=O)N[C@@H](C)C(=O)NC1[C@H]2CN(c3nc4c(cc3F)c(=O)c(C(=O)O)cn4-c3ccc(F)cc3F)C[C@@H]12 (stereo not given in full),Potency,OV90,inactive
same,Potency,SKOV3,inactive
same,Potency,Tov-21-G,inactive
same,Potency,Tov112D,inactive
CCCCCOc1ccc(C2SC(=O)NC2=O)cc1OCC (stereo not given),Potency,OV90,inactive
same,Potency,PA-1,inactive
same,Potency,Tov-21-G,inactive
same,Potency,Tov112D,inactive
same,"activity, negative = cell killing",[1]; [5],-6.4%
same,"activity, negative = cell killing",[1]; [6],-4.3%
same,"activity, negative = cell killing",[1]; [7],-14.2%
same,Potency,astro,inactive
c1ccc2occc2c1,Potency,OV90,inactive
same,Potency,PA-1,inactive
same,Potency,Tov-21-G,inactive
same,Potency,Tov112D,inactive
same,"activity, negative = cell killing",[1]; [11],-19.3%
same,"activity, negative = cell killing",[1]; [8],-4.88%
same,"activity, negative = cell killing",[1]; [9],-16%
same,"activity, negative = cell killing",[1]; [10],4.01%
same,Potency,astro,inactive
same,max response,[2],2.28% and 7.63% and -1.22%
CC(C(=O)O)c1ccc(/C=C2\CCCCC2=O)cc1 (stereo not given),Potency,OV90,inactive
same,Potency,PA-1,inactive
same,Potency,Tov-21-G,inactive
same,Potency,Tov112D,inactive
same,"activity, negative = cell killing",[1]; [5],-2.39%
same,"activity, negative = cell killing",[1]; [6],-17%
same,"activity, negative = cell killing",[1]; [12],-27.9%
same,"activity, negative = cell killing",[1]; [7],3.8%
same,Potency,astro,inactive
CC(=O)N(CC(O)CO)c1c(I)c(C(=O)NCCO)c(I)c(C(=O)NCC(O)CO)c1I (stereo not given),Potency,OV90,inactive
same,Potency,PA-1,inactive
same,Potency,Tov-21-G,inactive
same,Potency,Tov112D,inactive
same,"activity, negative = cell killing",[1]; [5],-10.8%
same,"activity, negative = cell killing",[1]; [6],12.9%
same,"activity, negative = cell killing",[1]; [7],-5.5%
same,Potency,astro,inactive
O=C(O)CNC(=O)CNC(=O)CNC(=O)CSC(=O)c1ccccc1,Potency,OV90,inactive
same,Potency,PA-1,inactive
same,Potency,Tov-21-G,inactive
same,Potency,Tov112D,inactive
same,"activity, negative = cell killing",[1]; [5],2.75%
same,"activity, negative = cell killing",[1]; [6],-4.9%
same,"activity, negative = cell killing",[1]; [12],-23.1%
same,"activity, negative = cell killing",[1]; [7],-10.1%
same,Potency,astro,inactive
Cn1c(=O)c2c(ncn2CC(=O)O)n(C)c1=O,Potency,OV90,inactive
same,Potency,PA-1,inactive
same,Potency,Tov-21-G,inactive
same,Potency,Tov112D,inactive
CN(C)c1cc2c(Nc3ccc4c(cnn4Cc4ccccc4)c3)ncnc2cn1,Potency,OV90,inactive
same,Potency,SKOV3,inactive
same,Potency,Tov-21-G,inactive
same,Potency,Tov112D,inactive
Nc1ncnc2nc[nH]c12,Potency,OV90,inactive
same,Potency,PA-1,inactive
same,Potency,Tov-21-G,inactive
same,Potency,Tov112D,inactive
same,"activity, negative = cell killing",[1]; [5],11.8%
same,"activity, negative = cell killing",[1]; [6],4.13%
same,"activity, negative = cell killing",[1]; [12],-8.57%
same,"activity, negative = cell killing",[1]; [7],8.85%
same,Potency,astro,inactive
CCOC(=O)O[C@]1(C(=O)OCCl)CC[C@H]2[C@@H]3CCC4=CC(=O)C=C[C@]4(C)[C@H]3[C@@H](O)C[C@@]21C,Potency,OV90,inactive
same,Potency,PA-1,inactive
same,Potency,Tov-21-G,inactive
same,Potency,Tov112D,inactive
same,Potency,[4],inactive
